Measurements from PubChem BioAssay (NCI).
Compounds without any hit were thinned out: in the full panel of roughly 79,000, 15% have a hit. No stated cut-off is given here; in the data, active means growth inhibition above about 70%; inactive means the rest.

Assays:
[1] = NCI Yeast Anticancer Drug Screen. Data for the rad50 strain (AID 155);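 further: 0% = growth of vehicle-only cultures of the same strain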; details: S. cerevisiae rad50 strain growth inhibition; at 50.0 µM; hits give high values
Summary of the method: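 Relative growth inhibition (compound vs vehicle) was measured in yeast with a defined repair-gene alteration.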

[2] = NCI Yeast Anticancer Drug Screen. Data for the mec2-1 strain (AID 157); details: S. cerevisiae mec2-1 strain, at 50.0 µM, hits give high values
Summary of the method: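 Vehicle-treated cultures served as reference for growth inhibition of compound-exposed mec2-1 yeast.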

[3] = NCI Yeast Anticancer Drug Screen. Data for the sgs1 mgt1 strain (AID 161);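 further: 0% = growth of cultures given vehicle only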; details: S. cerevisiae sgs1 mgt1 strain, at 50.0 µM, hits give high values
Summary of the method: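 Inhibition of yeast growth, normalised to vehicle-treated controls, is reported for a strain bearing genetic alterations in DNA damage repair.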

[4] = NCI Yeast Anticancer Drug Screen. Data for the cln2 rad14 strain (AID 165);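 further: 0% = growth equal to vehicle treated cultures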; details: S. cerevisiae cln2 rad14 strain, at 50.0 µM, hits give high values
Summary of the method: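 Each compound was tested on cln2 rad14 yeast. Inhibition of growth was calculated against vehicle-exposed controls.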

[5] = NCI Yeast Anticancer Drug Screen. Data for the bub3 strain (AID 167); details: S. cerevisiae bub3 mutant strain, at 50.0 µM, hits give high values
Summary of the method: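 Screening used yeast with an engineered genetic alteration affecting cell cycle control. Compound-exposed cultures were compared with vehicle cultures, and reduced growth was taken as inhibition.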

[6] = NCI Yeast Anticancer Drug Screen. Data for the mlh1 rad18 strain (AID 175); details: S. cerevisiae mlh1 rad18 strain growth inhibition; at 50.0 µM; hits give high values
Summary of the method: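 Vehicle-treated cultures served as the reference for growth inhibition in a yeast strain carrying DNA damage repair alterations exposed to each compound.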

Measured: growth inhibition

CCn1c2c(c3ccccc3c1=O)C(=O)c1ccccc1-2
inactive: [1] 12% | [2] 3.9% | [3] 16.8% | [4] 12.8%

Clc1cccc(Cl)c1Br
inactive: [1] 7.45% | [2] -26.2%

O=S(=O)(O)c1ccc(-c2ccccc2)cc1
inactive: [1] -0.4% | [2] -16.1%

O=C1CC(c2ccccc2)NCCCCN2CC(CN1)C(C(O)c1ccccc1)C2=O (centres undefined)
inactive: [1] -20.4% | [2] -34.8% | [3] -39.4% | [4] 8.95% | [5] -44.6%

Cc1ccc(-c2noc(C)n2)cc1
inactive: [1] -12.9% | [2] 13.2% | [3] -2.75% | [4] -14.2% | [5] 4%

COc1ccc(NC(=S)N(C)C)cc1
inactive: [1] 19.5% | [2] -11%

CCCCCCC(=O)CCCC(C)CCCC(C)C (centres undefined)
inactive: [1] -13.5% | [2] -23.6%

Fc1ccc(Nc2nc(Cl)c3[nH]cnc3n2)cc1Cl
inactive: [1] 11.5% | [2] 1.45% | [3] 27.6% | [4] 7.6% | [5] 32.6%

CCOC(=O)C1CCC(C(=O)OCC)N1c1ccc(C=O)cc1 (centres undefined)
inactive: [1] 16.1% | [2] -18.1%

COc1cc(/C=C2\CN(C)C(=O)C2=O)ccc1O
inactive: [1] -11.7% | [2] -27.2%

COc1ccc(C(C(N)=O)N2CCCC2)cc1 (centres undefined)
inactive: [1] 1% | [2] -19.6%

CC(=O)NS(=O)(=O)c1ccc2sc(C)nc2c1
inactive: [1] -32% | [2] -22.6%

c1ccc(N(c2ccccc2)c2ccccc2)cc1
inactive: [1] 5% | [2] -14.7% | [3] 1.9% | [4] 7.1% | [5] -10.4% | [6] 4.05%

CCOc1ccc(NC(=O)C2CCC(C)(C(=O)O)C2(C)C)cc1 (centres undefined)
inactive: [1] -3.45% | [2] 0.35%

O=C(CC(CC(=O)c1ccccc1)c1ccco1)c1ccccc1
inactive: [1] 2.6% | [2] -17.2%

COc1ccc(/C=c2\[nH]c3nc(=O)c(N4CCOCC4)c(N)n3c2=O)cc1
inactive: [1] 0.9% | [2] -19.4% | [3] 1.6% | [4] -11.8% | [5] -26.1%

O=C(N/N=C/c1ccc2c(c1)CCC2)c1cccc([N+](=O)[O-])c1
inactive: [1] -17.9% | [2] -30.9%

Cc1c(Cl)cccc1NCN1C(=O)c2ccccc2C1=O
inactive: [1] 9.65% | [2] -6.6%

NC1N=C(c2ccc(Cl)cc2)C2=C(N1)c1ccccc1CC2 (centres undefined)
inactive: [1] -7.1% | [2] 0.9% | [3] -0.75% | [4] 8.05% | [5] 18.9%

N#Cc1nc(-c2cccc(-c3nc(C#N)c(N)o3)n2)oc1N
inactive: [1] 2.7% | [2] 13.7% | [3] -18.1% | [4] 7.9% | [5] -11.8% | [6] -58.6%

Cc1ccc(N2CSC(=S)N(c3ccc(C)cc3)C2)cc1
inactive: [1] -10.4% | [2] -25.9%

COc1cc(/C=N/NC(=O)c2ccncc2)cc(OC)c1OC
inactive: [1] -14.2% | [2] -48.5%

COc1cc(/C=N/N2C(=O)c3ccccc3C2=O)ccc1O
inactive: [1] 26.8% | [2] 8.1%

Oc1cc(Br)ccc1C=Nc1ccc(N2CCCCC2)cc1
inactive: [1] 25.4% | [2] 10.5%

COc1cc2oc3c(c(=O)c2c(O)c1/C=C/C(C)C)CCC(C)(C)Oc1cc(O)ccc1-3
inactive: [1] 22.6% | [2] 11.1% | [3] 49% | [4] 47.3% | [5] 39.5%

O=C(O)C1(c2ccc(Cl)cc2)CCCC1
inactive: [1] 12.1%

O=C1OC(=O)C2C1OC1C(=O)OC(=O)C12 (centres undefined)
inactive: [1] -35.6% | [2] -33.1%

COC(=O)C(=O)C(C(=O)C(=O)Nc1nc2ccc(C)cc2s1)c1nc2ccc([N+](=O)[O-])cc2[nH]c1=O (centres undefined)
inactive: [1] 56.1% | [2] 15.4% | [3] 22.1% | [4] -30.6% | [5] 26.1% | [6] 20.2%

COc1ccc2cc1Oc1ccc(cc1)CC1c3cc(OC)c(cc3CCN1C)Oc1c(OC)c(OC)cc3c1C(C2)N(C)CC3 (centres undefined)
inactive: [1] -4.6% | [2] -15.7% | [3] -6.8% | [4] 6.9% | [5] 5.25%

COc1ccc(NCc2ccc(C)cc2)cc1
inactive: [1] -2.55% | [2] -17.1%

CC(C)Oc1ccc(C(=O)NS(=O)(=O)c2ccc(N)cc2)cc1
inactive: [1] -25% | [2] -32.5%

COc1cc(/C=N/NC(=O)c2cccs2)cc(OC)c1OC
inactive: [1] -12.8% | [2] -26.1%

Oc1ccccc1C=Nc1ccccc1C(F)(F)F
inactive: [1] -7.3% | [2] -19.9%

C[Si](C)(CCl)N[Si](C)(C)CCl
inactive: [1] -23.6% | [2] -33.9%

Nc1ccccc1SC1CC(=O)N(c2ccccc2Cl)C1=O (centres undefined)
inactive: [1] -18.4% | [2] -33.1%

Cc1ccc(N2CCOC2=O)cc1N1CCOC1=O
inactive: [1] -8.3% | [2] -32.6%

NC(=S)Nc1[nH]c(=S)nc2c1SC1=N/C(=C\c3ccco3)C(=O)N12
inactive: [1] 7.45% | [2] -13.6% | [3] 25.5% | [4] 18.1% | [5] 33.9%

Cc1ccc(C)c(NC(=O)/C(=N\N)C(c2cnc3ccc([N+](=O)[O-])cc3n2)[N+](=O)[O-])c1 (centres undefined)
inactive: [1] 42.5% | [2] 27.2% | [3] 6.75% | [4] -35.2% | [5] 32.2%

Nc1cc(S(=O)(=O)c2ccc(O)c(N)c2)ccc1O
inactive: [1] 5.1% | [2] -0.85%

N#[N+]c1ccc2c(S(=O)(=O)O)cccc2c1O
inactive: [1] -17.9% | [2] -16.2%

Cc1cc(N(CCC#N)CCC#N)ccc1/C=N/NC(=O)c1cc(Cl)ccc1O
inactive: [1] -1.8% | [2] -18.3% | [3] -40.8% | [4] -9.2% | [5] -23.7% | [6] -32%

N#C/C=C1\C=CC(O)C(O)C1OC1OC(CO)C(O)C(O)C1O (centres undefined)
inactive: [1] 21.6% | [2] 7.3% | [3] 37.9% | [4] 27.6% | [5] 12.9% | [6] -62.7%

COc1ccc2c(=O)c(-c3cc4c(cc3OC)OCO4)coc2c1
inactive: [1] -26.5% | [2] -30.9% | [3] -11.3% | [4] -3.1% | [5] -33.5% | [6] -56.4%

Cc1ccc(NC(=O)/C(Cc2cc(=O)oc3cc(O)ccc23)=N\NC(C)(C)C)cc1C
inactive: [1] -3.95% | [2] -10.3% | [3] -21.9% | [4] -33.9% | [5] -17.9% | [6] -3.5%

CC(C)=CC(O)C/C(C)=C/CC/C(C)=C/CCC1(C)C(CCCO)/C(=C(/C)C=O)CCC1(C)O (centres undefined)
inactive: [1] 18.9% | [2] 4.75% | [3] 10.2% | [4] 16.9% | [5] 4.6% | [6] -52.9%

C=CCNC1=C2C[C@@H](C)C[C@@H](OC)[C@@H](OC(=O)CCCN)[C@H](C)/C=C(\C)[C@@H](OC(N)=O)[C@H](OC)/C=C\C=C(/C)C(=O)NC(=CC1=O)C2=O
inactive: [1] -5.15% | [2] -0.55% | [3] 14.2% | [4] 13.2% | [5] 20.6% | [6] 4.6%

O=C1NC(N/N=C\C(O)C(O)C(O)C(O)CO)=N/C1=C\c1ccc(Cl)cc1 (centres undefined)
inactive: [1] 23.6% | [2] 30.6% | [3] 25.8% | [4] 26.9% | [5] 24.4% | [6] 17.6%

Cc1ccc(/C=N/Nc2cnccn2)s1
inactive: [1] -30.9% | [2] -25.2% | [3] -30.9% | [4] 15.2% | [5] -41.2% | [6] -9.3%

O=C(O)c1cc(C(=O)O)cc([N+](=O)[O-])c1
inactive: [1] -3.75% | [2] -5.9% | [3] 4.75% | [4] 0.25% | [5] 8.3% | [6] 7.35%

C[C@@H]1C[C@@H]2OC(=O)[C@]3(C)[C@H]2[C@@H](OC3(C)O)[C@]2(C)C(=O)C=C[C@@H]12 (some centres undefined)
inactive: [1] -27.6% | [2] -45.6% | [3] -40.4% | [4] -12.7% | [5] -48.6% | [6] -35.5%

Cc1ccc(OCC2OC(n3cnc4nc(N)nc(Cl)c43)CC2Oc2ccc(C)cc2)cc1 (centres undefined)
inactive: [1] 20.2% | [2] 28.4% | [3] 44.7% | [4] 46.5% | [5] 49.3% | [6] 2.6%

Cc1ccc(/C=C2/N=C(N/N=C\c3ccccc3)NC2=O)cc1
inactive: [1] -6.15% | [2] 14.9% | [3] -19.4% | [4] 1.75% | [5] -9.1% | [6] -41.1%

COC(=O)C(C(=O)C(=O)Nc1c(C)cccc1C(C)(C)C)c1nc2ccc(Cl)cc2[nH]c1=O (centres undefined)
inactive: [1] -7.9% | [2] -26.9% | [3] -2.25% | [4] 16.9% | [5] -3.5% | [6] 12.7%

CC12CCC(CC1)C(C)(C)O2
inactive: [1] -1.95% | [2] 3.3% | [3] -2.5% | [4] 9.6% | [5] -1.25% | [6] 4.7%
